This note sets out measurements from PubChem BioAssay.

A short description of experiment [1]: Wnt pathway potentiators raising nuclear beta-catenin – imaging, WNT3A-conditioned medium, mouse C2C12, NPC library, primary screen (AID 1117326; in the data active = nuclear beta-catenin stimulation mostly above about 4.2%, no sharp cut-off; inactive = mostly below about 10%). As to conditions: stronger effect = higher value.
The nature of experiment [2]: stimulators of insulin release from INS-1E, primary screen, cell-based, 5 mM glucose, NPC library (AID 1117329;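 active = compound raises insulin release from rat beta cells at 5 mM glucose, no numeric limit stated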). As to conditions: rat INS-1E insulin secretion, at 10 µM, stronger effect = higher value.
Experiment [3] can be described thus: growth inhibition of GSK3B-pretreated HCT116 cells – cell-based, CellTiter-Glo, 0.2 to 20 µM (AID 1117336;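 active = compounds lowering colon cancer cell viability after pretreatment blocking the GSK3B kinase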). As to conditions: HCT116 viability after GSK3B inhibitor, at 20 µM, stronger effect = higher value. (In general: ATP-based viability assays read luminescence as a measure of living cells.)
Experiment [4] in a line: inhibition of endothelial tube formation, primary screen, imaging, VEGF stimulated, CD31 staining, tube area, NPC library (AID 1117340;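 active = compound that reduces growth-factor-driven endothelial tube area in a mixed cell culture, no cutoff stated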). As to conditions: VEGF-stimulated ADSC/ECFC co-culture, at 10 µM, stronger effect = higher value.
The nature of experiment [5]: GLP1 release stimulators, primary, NCI-H716, NPC library (AID 1117341;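 active = compound raises GLP1 secretion from the human gut endocrine cells, with no numeric limit stated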). Conditions: NCI-H716 cells, at 10 µM, stronger effect = higher value.
Experiment [6] in a line: HCT116 colon cancer cell growth inhibition, primary screen, CellTiter-Glo luminescence, NPC library (AID 1117342;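 active = compounds that lower survival of HCT116 colon cancer cells in the luminescence readout, no numeric limit stated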). Conditions: at 20 µM (top of the series).
Experiment [7] is described as follows: reduced SW480 viability measured with CellTiter-Glo, NPC library, primary (AID 1117343;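 active = compounds that lower viability of the colon cancer cells in the luminescence readout, with no numeric limit stated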). As to conditions: CellTiter-Glo luminescence; at 20 µM (top of the series) unless noted.
Experiment [8] can be described thus: NPC library primary testing for decreased DLD-1 cell viability via CellTiter-Glo (AID 1117346;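 active = compounds that lower survival of DLD-1 colon cancer cells in the luminescence readout, no cutoff given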). As to conditions: DLD-1 viability, CellTiter-Glo luminescence; at 20 µM (top of the series).
Experiment [9] in a line: EMT-state selective cytotoxicity in co-culture – imaging, PC-3E GFP, TEM4-18 mCherry, primary screen (AID 1345086;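 active = compounds killing one labelled cell type while sparing the other, by normalised counts and ratio limits, not self-fluorescent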;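 for all read-outs here: cells exposed to compound for 72 h before imaging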;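 for red/green cell ratio (normalised): normalised mesenchymal count divided by normalised epithelial count so high means epithelial killing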). Conditions: PC-3E GFP / TEM4-18 mCherry co-culture, imaging cell counts, at 1 µM; for red/green cell ratio (normalised): actives lie on both sides, counts scaled to control wells, 1 = unselective.
The nature of experiment [10]: viability loss with induced miR-34 in A549 – imaging, A549 dox-inducible miR-34, nuclei and caspase counts, primary screen (AID 1347080). Conditions: A549 miR-34 inducible, Hoechst nuclei count, 48 h.
The target of experiment [11] is NAD(+) hydrolase SARM1 (Homo sapiens) (UniProt Q6SZW1). Kind of experiment: blocking NAD cleavage by SARM1 SAM-TIR – cell lysate, NAD-Glo luminescence (AID 1508614;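 active = compound whose remaining NAD level is above about 45 nM, limit read from the data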;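 note: higher remaining NAD means stronger inhibition of SARM1 NADase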). Conditions: SAM-TIR HEK293T lysate NADase, at 1 µM, stronger effect = higher value.
A short description of experiment [12]: compounds altering viability of human ES cells (AID 493140; call rule not given here;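 note: cells exposed to compounds for four days before counting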). Conditions: human embryonic stem cell survival screen; stronger effect = higher value.
Experiment [13] in a line: P. berghei load reduction in hepatocytes – cell-based, HepG2, luciferase luminescence, HepG2 viability, primary screen (AID 624349; in the data active = parasite load remaining mostly below about 12%, no sharp cut-off; inactive = mostly above about 10%;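 note: 100% = mean of DMSO negative control wells on the same plate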). As to conditions: P. berghei liver stage in HepG2, luciferase luminescence, concentration not given here; parasite load remaining: stronger effect = lower value; viability: measured here: HepG2 viability without parasites.
Experiment [14] can be described thus: MELAS cybrid and Rieske KO viability enhancers – cell-based, MELAS cybrids, Rieske KO mouse fibroblasts, CellTiter-Glo, primary screen (AID 1508586;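 active = mean z-score across replicates of 1.96 or higher in either the MELAS or the Rieske mutant cell line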;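 note: z relative to plate mean and SD of compound and empty wells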). Conditions: low glucose.
Where [15] appears, read: measured here: epithelial PC-3E GFP cell survival.
Where [16] appears, read: measured here: mesenchymal TEM4-18 mCherry cell survival.
The mark [17] stands for this setting: stronger effect = lower value, cell number ratio, induced over uninduced.
The mark [18] stands for this setting: measured here: relative caspase fold change +Dox/-Dox.
Setting [19] is: measured here: total cells with miR-34 induction, stronger effect = lower value.
Setting [20] is: measured here: total cells without miR-34 induction.

Active and inactive are the calls of the source.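 Rule for the calls, unless noted: active = compounds whose cell count with miR-34 switched on is under 0.7 times the count with it off; inactive = the rest.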

Sequence of NAD(+) hydrolase SARM1 (Homo sapiens) (Q6SZW1 whole entry, looked up): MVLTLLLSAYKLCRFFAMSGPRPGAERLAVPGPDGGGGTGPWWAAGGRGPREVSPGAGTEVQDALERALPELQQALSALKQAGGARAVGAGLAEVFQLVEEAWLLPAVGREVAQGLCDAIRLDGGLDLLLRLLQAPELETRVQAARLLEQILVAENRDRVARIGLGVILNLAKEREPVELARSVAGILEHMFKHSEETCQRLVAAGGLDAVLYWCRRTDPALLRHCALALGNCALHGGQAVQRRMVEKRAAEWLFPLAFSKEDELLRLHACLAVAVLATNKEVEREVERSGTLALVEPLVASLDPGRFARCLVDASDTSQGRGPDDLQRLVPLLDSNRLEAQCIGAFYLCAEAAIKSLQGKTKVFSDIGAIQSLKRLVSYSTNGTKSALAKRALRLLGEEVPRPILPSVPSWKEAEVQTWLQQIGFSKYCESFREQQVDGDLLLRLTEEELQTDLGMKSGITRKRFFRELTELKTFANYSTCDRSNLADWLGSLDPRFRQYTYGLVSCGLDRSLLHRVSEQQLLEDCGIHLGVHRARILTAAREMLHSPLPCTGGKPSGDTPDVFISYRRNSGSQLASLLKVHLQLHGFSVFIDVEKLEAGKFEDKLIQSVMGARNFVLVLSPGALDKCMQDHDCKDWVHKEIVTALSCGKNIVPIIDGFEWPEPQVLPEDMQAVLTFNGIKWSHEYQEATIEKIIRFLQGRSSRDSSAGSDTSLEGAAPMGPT

With `CC(=O)N[C@@H](CCC(N)=O)C(=O)O`, the nuclear beta-catenin stimulation in experiment [1] (at 10 µM) is -2.5% (inactive); in experiment [1] (stimulation, at 2 µM), 0.1%. Further, the insulin secretion stimulation in experiment [2] was 2.8% (inactive). Further, the viability decrease in experiment [3] was -2.5% (inactive). Further, the tube area decrease in [4] is 12.1% (inactive). The GLP1 secretion stimulation in [5] is -3.6% (inactive). The inhibition of viability in experiment [6] was 0.7% (inactive). For the same compound, the viability decrease (inhibition) was 9.6% (inactive) in [7] and -3.7% (inactive) in experiment [8]. The red/green cell ratio (normalised) in experiment [9] was 0.96 (inactive). In addition, the normalised cell number turned out to be 0.97 in [9] (setting [15]) and 0.93 in [9] (setting [16]). Besides, the fold change in experiment [10] (setting [17]) is 0.922 (inactive); in experiment [10] (setting [18]), 0.675. The cell count in experiment [10] (setting [19]) stood at 8950; in [10] (setting [20]), 9710. Further, the remaining NAD in experiment [11] is 10 nM (inactive).

For `Cc1cccc(C)c1NC(=O)c1ccccc1C(=O)O`, the nuclear beta-catenin stimulation is 0.1% (inactive) in [1] (at 10 µM) and 0.7% in [1] (stimulation, at 2 µM). In addition, in experiment [2], the insulin secretion stimulation was -0.4% (inactive). The viability decrease in experiment [3] is -4.6% (inactive). For the same compound, the tube area decrease in [4] was -28.9% (inactive). Moreover, in experiment [5], the GLP1 secretion stimulation was 1.9% (inactive). In experiment [6], the inhibition of viability was 3.1% (inactive). Besides, the viability decrease (inhibition) in experiment [7] was 49.6% (inactive); in experiment [8] it was 17.1% (inactive). Also, the red/green cell ratio (normalised) in experiment [9] was 0.84 (inactive). Moreover, the figures for the normalised cell number in experiment [9] (setting [15]) and in experiment [9] (setting [16]) were 0.94 and 0.79, respectively. Besides, the results for the fold change in experiment [10] (setting [17]) and in experiment [10] (setting [18]) were 0.96 (inactive) and 0.664, respectively. For the same compound, the cell count in [10] (setting [19]) worked out at 8770; in experiment [10] (setting [20]), 9130. For the same compound, in [11], the remaining NAD is 10 nM (inactive).

Usually viability stands for a read-out of living cells in per cent, often relative to untreated cells. For the compound `CCN1C(=O)NC(c2ccccc2)C1=O` (centres undefined), in [12], the survival is 2.42 (inactive). Moreover, the parasite load remaining in [13] was 83.9% (inactive). For the same compound, the viability in experiment [13] came out at 100%. Further, the nuclear beta-catenin stimulation in experiment [1] (at 10 µM) was -2.4% (inactive); in experiment [1] (stimulation, at 2 µM), -0.9%. For the same compound, the insulin secretion stimulation in experiment [2] was -1% (inactive). Also, the viability decrease in [3] is -5.5% (inactive). The tube area decrease in [4] is -23% (inactive). Besides, the GLP1 secretion stimulation in experiment [5] was 7% (inactive). In addition, in experiment [6], the inhibition of viability was -1% (inactive). In addition, the values for the viability decrease (inhibition) in experiment [7] and in experiment [8] were 2.2% (inactive) and 8.6% (inactive), respectively. The red/green cell ratio (normalised) in experiment [9] was 0.92 (inactive). Moreover, the values for the normalised cell number in experiment [9] (setting [15]) and in [9] (setting [16]) were 1.08 and 1, respectively. Besides, the fold change in experiment [10] (setting [17]) is 0.858 (inactive); in experiment [10] (setting [18]) it was 1.11. The cell count in experiment [10] (setting [19]) was determined as 8830; in [10] (setting [20]), 10300. Besides, the z-score in experiment [14] (MELAS cybrid survival, CellTiter-Glo 48 h, stronger effect = higher value) is 0.723 (inactive); in [14] (Rieske KO mouse fibroblast survival, CellTiter-Glo 72 h), 0.79. Further, the remaining NAD in experiment [11] was 10 nM (inactive).

Turning to `O=C(OOC(=O)c1ccccc1)c1ccccc1`, the parasite load remaining in experiment [13] is 39% (inactive). The viability in [13] worked out at 82.1%. Besides, the nuclear beta-catenin stimulation in experiment [1] (at 10 µM) is 2.3% (inactive); in experiment [1] (stimulation, at 2 µM), 0.3%. The insulin secretion stimulation in experiment [2] is -1.3% (inactive). Moreover, in experiment [3], the viability decrease is -5.45% (inactive). The tube area decrease in [4] was -15.4% (inactive). Also, the GLP1 secretion stimulation in experiment [5] was -3.2% (inactive). In addition, in [6], the inhibition of viability was 1.1% (inactive). The viability decrease (inhibition) was 10% (inactive) in experiment [7] and 18.9% (inactive) in [8]. In addition, in experiment [9], the red/green cell ratio (normalised) is 1.04 (inactive). Moreover, the normalised cell number is 1.11 in [9] (setting [15]) and 1.15 in experiment [9] (setting [16]). In addition, the fold change was 0.948 (inactive) in experiment [10] (setting [17]) and 3.94 in experiment [10] (setting [18]). The cell count turned out to be 10800 in experiment [10] (setting [19]) and 11400 in [10] (setting [20]). In experiment [11], the remaining NAD is 10 nM (inactive).

For `O=C1c2ccccc2C(=O)C1c1ccc(Br)cc1`, the parasite load remaining in experiment [13] was 54.8% (inactive). Besides, in [13], the viability is 105%. For the same compound, the nuclear beta-catenin stimulation in experiment [1] (at 10 µM) was 2.7% (inactive); in experiment [1] (stimulation, at 2 µM), 1.3%. In addition, the insulin secretion stimulation in experiment [2] was 4.3% (inactive). For the same compound, the viability decrease in experiment [3] was 52.2% (active). In experiment [4], the tube area decrease was 31.1% (inactive). Further, the GLP1 secretion stimulation in experiment [5] was -0.4% (inactive). The inhibition of viability in experiment [6] is 61.7% (active). The figures for the viability decrease (inhibition) in experiment [7] and in experiment [8] were 67.2% (active) and 26.1% (inactive), respectively. Besides, the red/green cell ratio (normalised) in experiment [9] was 0.9 (inactive). Further, the normalised cell number in [9] (setting [15]) was found to be 0.94; in [9] (setting [16]) it was 0.85. Also, the fold change in experiment [10] (setting [17]) was 0.831 (inactive); in experiment [10] (setting [18]) it was 3.92. Besides, the cell count in [10] (setting [19]) was 10800; in experiment [10] (setting [20]), 13100. Moreover, in experiment [11], the remaining NAD is 10 nM (inactive).
